A short description of assay [1]: qHTS assay to identify small molecule antagonists of the estrogen receptor alpha (ER-alpha) signaling pathway using the BG1 cell line in the presence of 0.1 nM 17-beta-estradiol - cell viability counter screen (AID 1259241). Also: nearly all actives have a fitted effect of over 40% in size. Put shortly:
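Viability in VM7Luc4E2 cells after 22 hr compound exposure under 0.1 nM 17beta-estradiol stimulation, by CellTiter-Fluor.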

Assay [2] is described as follows: qHTS assay to identify small molecule antagonists of the androgen receptor (AR) signaling pathway using the MDA cell line in the presence of 0.5 nM R1881 - cell viability counter screen (AID 1259242). Also: nearly all actives have a fitted effect of over 45% in size. Put shortly:
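Viability of MDA-kb2 cells was multiplexed with the luciferase AR readout; after 16 hr with compounds and R1881 at 0.5 nM final, CellTiter-Fluor fluorescence was recorded.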

Assay [3] addresses Estrogen receptor (Homo sapiens) (UniProt P03372). The experiment in a line: qHTS assay to identify small molecule antagonists of the estrogen receptor alpha (ER-alpha) signaling pathway using the BG1 cell line in the presence of 0.1 nM 17-beta-estradiol (AID 1259244). Also: nearly all actives have a fitted effect of over 50% in size. Also: potency is read from the fitted curve at half-maximal effect. An outline of the steps:
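Estradiol at 0.1 nM (final) stimulates the endogenous ER-alpha of VM7Luc4E2 cells carrying an ERE-driven luciferase; compounds are co-incubated 22 h at 37C and luciferase output quantified by luminescence.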
A general note: qHTS replaces the single test concentration by a dilution series.

A short description of assay [4]: qHTS assay to identify small molecule HDAC inhibitors (AID 1259364). Also: potency is read from the fitted curve at half-maximal effect.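 Also: wild-type HCT-116 cells with endogenous class I/II HDAC activity; nearly all actives have a fitted effect of over 45% in size.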 Put shortly: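 Read-out: luminescence of HDAC-Glo I/II reagent, 30 min RT, reflecting class I/II deacetylase activity in whole HCT-116 cells pre-exposed 2 h to DMSO-dissolved compounds.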
The nature of assay [5]: qHTS assay to identify small molecule HDAC inhibitors - cell viability counter screen (AID 1259365). Also: series mostly up to about 92 µM; nearly all actives have a fitted effect of over 50% in size. An outline of the steps: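 Cytotoxicity was gauged in wild-type HCT-116 cells after a brief 2hr treatment with DMSO-dissolved compounds at 37C and 5% CO2, using CellTiter-Glo luminescence developed for 30min at room temperature.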
Assay [6] in a line: qHTS assay to identify small molecule agonists of the sonic hedgehog signaling (Shh) pathway - cell viability counter screen (AID 1259366). Also: nearly all actives have a fitted effect of over 50% in size. Put shortly:
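Stable Gli1-Luc NIH/3T3 clone, 2,000 cells/well. Compound exposure 24hr at 37C. Read-out: CellTiter-Fluor fluorescence.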

Assay [7] can be described thus: qHTS assay to identify small molecule antagonists of the sonic hedgehog signaling (Shh) pathway - cell viability counter screen (AID 1259367). Also: nearly all actives have a fitted effect of over 55% in size. An outline of the steps:
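After a 4 hr settling period, 3T3 Gli1-Luc cells were treated with DMSO-dissolved chemicals and conditioned medium, kept 24 hr at 37C in 5% CO2, and assayed for viability by CellTiter-Fluor fluorescence following 1 hr reagent incubation.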

Assay [8] can be described thus: qHTS assay to identify small molecule agonists of the sonic hedgehog signaling (Shh) pathway (AID 1259368; calls by dose curve;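 also: NIH/3T3-derived 3T3Gli1-Luc cells carrying a stable Gli1-driven firefly luciferase reporter; series mostly up to about 92 µM; nearly all actives have a fitted effect of over 15% in size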). An outline of the steps:
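A Gli1 transcriptional response element controlled firefly luciferase in 3T3Gli1-Luc cells. Compounds and a positive control were added 4 hr after plating, and cells were incubated a further 24 hr at 37 C before luminescence detection.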

A short description of assay [9]: qHTS assay to identify small molecule phospholipidosis (PLD) inducers (AID 1259344; active = well fitted curve in the direction sought with a large enough effect; an effect the other way counts as inactive or inconclusive). An outline of the steps:
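HepG2 cells grown on collagen I take up LipidTOX Red while exposed to compound for 24 h; after fixation they are imaged at 20x and pit metrics are extracted.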

Each structure is given as a SMILES string. A number with no mark means an inactive call. Inconclusive results are not listed. Activity calls are given as the source filed them. Unless noted, calls follow the shape of the dose curve; as a rule, active = well fitted curve in the direction sought with a large enough effect in the repeat runs; inconclusive = weak or mixed curves; inactive = no such curve, though single readings can be large; an effect the other way counts as inactive or inconclusive.
% is scaled to controls: 0 for no effect and ±100 for the full control effect.

Sequence of Estrogen receptor (Homo sapiens) (P03372 whole entry, looked up): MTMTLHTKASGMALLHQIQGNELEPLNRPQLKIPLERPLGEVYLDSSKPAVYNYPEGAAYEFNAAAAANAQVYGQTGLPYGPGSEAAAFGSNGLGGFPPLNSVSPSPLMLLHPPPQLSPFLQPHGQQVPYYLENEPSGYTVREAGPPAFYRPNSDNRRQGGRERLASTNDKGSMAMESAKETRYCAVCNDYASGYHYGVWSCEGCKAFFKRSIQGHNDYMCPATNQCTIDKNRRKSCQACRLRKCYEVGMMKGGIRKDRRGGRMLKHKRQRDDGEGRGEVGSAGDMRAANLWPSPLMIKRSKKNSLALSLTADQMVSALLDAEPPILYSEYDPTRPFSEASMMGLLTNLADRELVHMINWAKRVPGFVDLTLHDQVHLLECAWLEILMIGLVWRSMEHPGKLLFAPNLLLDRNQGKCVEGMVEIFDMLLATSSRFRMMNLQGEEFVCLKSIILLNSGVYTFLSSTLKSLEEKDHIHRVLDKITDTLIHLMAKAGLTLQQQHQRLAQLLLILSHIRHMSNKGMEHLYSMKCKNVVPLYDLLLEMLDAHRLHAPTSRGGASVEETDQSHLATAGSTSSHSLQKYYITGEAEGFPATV

`CN(C)c1ccc(CCO)cc1`: the Potency entry in assay [1], in assay [2], in assay [3], in assay [4], in assay [5] and in assay [6] was “inactive” throughout. The Potency result in assay [7] is “inactive”. The molecule was called inactive in [8].
As to `CCCCCCCCCCCCCCOS(=O)(=O)O`, the Potency result in assay [1], in assay [2], in [3], in assay [4], in assay [5] and in assay [6] was “inactive” throughout. In assay [7], the Potency entry was “inactive”. Further, the outcome in assay [8] was inactive.
As for `CC(CC=O)c1ccccc1` (stereo not drawn), the Potency result in assay [1], in assay [2], in [3], in [4], in assay [5] and in assay [6] was “inactive” throughout. Further, the Potency result in assay [7] is “inactive”. In addition, the molecule was called inactive in assay [8].
Turning to `CCCCC(CC)COC(=O)CCCCCCCCC(=O)OCC(CC)CCCC` (stereo not drawn), the Potency entry in [1], in assay [2], in [3], in assay [4], in [5] and in [6] was “inactive” in each case. Further, the Potency entry in [7] is “inactive”. Moreover, the result in [8] was inactive.
For the molecule `COc1cc2nc(N3CCN(C(=O)C4COc5ccccc5O4)CC3)nc(N)c2cc1OC` (stereo not drawn), the Potency result in assay [1], in assay [2], in assay [9], in assay [4], in assay [5] and in [6] was “inactive” each time. Further, the Potency entry in [7] was “inactive”. In assay [8], the molecule was called inactive.
Consider `CCCCO`, for which the Potency entry in [1], in assay [2], in assay [9], in [4], in [5] and in assay [7] was “inactive” each time. In addition, the molecule was classed as inactive in assay [8].
`Brc1c2ccccc2cc2ccccc12`: the Potency entry in assay [1], in assay [2], in assay [3], in assay [4], in assay [5] and in [7] was “inactive” each time. In addition, the molecule was classed as inactive in assay [8].
With `C=C1[C@H]2CC[C@@H]3[C@H]2C(C)(C)CCC[C@]13C`, the Potency result in [1], in assay [2], in assay [3], in [4], in [5] and in [7] was “inactive” in each case. For the same molecule, the molecule was classed as inactive in assay [8].
Take `CC(=O)c1ccc2c(c1)N(CCCN(C)C)c1ccccc1S2`: the Potency result in assay [1], in assay [2], in assay [3] and in [5] was “inactive” each time. Also, the molecule was called inactive in assay [8].
As to `COc1cc2c(cc1OC)C(C(C(=O)N(CCc1ccc(OC)c(OC)c1OC)CCc1ccc(OC)c(OC)c1OC)c1ccccc1)=NCC2` (stereo not drawn), the Potency result in assay [1], in assay [2], in assay [9], in [4] and in assay [5] was “inactive” throughout. In addition, the molecule was classed as inactive in assay [8].
Turning to `CC[N+]1(CC)CCC(=C(c2ccccc2)c2ccccc2)C1C` (stereo not drawn), the Potency result in [1], in [2], in assay [9], in assay [4], in assay [5] and in assay [6] was “inactive” each time. The Potency entry in assay [7] is “inactive”. Further, the call in [8] was inactive.
For `CN(C)c1ccc(C(c2ccccc2)c2ccc(N(C)C)cc2)cc1`, the Potency entry in assay [1], in assay [2], in [4], in assay [5], in assay [6] and in [7] was “inactive” in each case. The call in assay [8] was inactive.
With `COc1ccc(C(=O)Nc2nc3ccccc3c(NCc3ccccc3)c2C#N)cc1`, the Potency result in assay [1], in assay [2], in assay [4] and in assay [5] was “inactive” in each case. In addition, the Potency in assay [3] is 10.9 µM (active). Besides, the result in assay [8] was inactive.
For `O=C(O)c1ccc(-n2nc(-c3ccccc3O)nc2-c2ccccc2O)cc1`, the Potency entry in [1], in assay [2], in assay [4], in assay [5], in assay [6] and in assay [7] was “inactive” each time. For the same molecule, the PLD induction in assay [9] was -4.07% [at 1.53 µM]. Further, the molecule was classed as inactive in assay [8].
With `CCN(CC)CCOC(=O)C(Cc1cccc2ccccc12)CC1CCCO1` (stereo not drawn), the Potency entry in [1], in [2], in [9], in assay [4], in [5] and in assay [6] was “inactive” in each case. Besides, the Potency result in [7] is “inactive”. Moreover, the molecule was called inactive in [8].
For the molecule `Nc1ccc(S(=O)(=O)Nc2ccccc2)cc1`, the Potency result in [1], in assay [2], in assay [9], in [4], in assay [5] and in assay [7] was “inactive” each time. Further, the outcome in [8] was inactive.
Turning to `CCCCC`, the Potency entry in [1], in [2], in [9], in assay [5] and in assay [6] was “inactive” in each case. Further, the Potency in assay [4] was 1.69 µM (active). Besides, the molecule was called inactive in assay [8].
On to `CCC(C)(C)CC`, for which the Potency result in [1], in assay [2], in assay [4], in [5], in assay [6] and in [7] was “inactive” each time. In assay [8], the outcome was inactive.
On to `CCn1cc(C(=O)O)c(=O)c2cnc(N3CCNCC3)nc21`, for which the Potency entry in assay [1], in assay [2], in assay [9], in [4], in [5] and in assay [6] was “inactive” in each case. Besides, in [7], the Potency result is “inactive”. For the same molecule, the result in assay [8] was inactive.

The record behind these values is PubChem BioAssay (Tox21).
